# Measured values reported in PubChem BioAssay (EPA / NIEHS).
# Some structures have more than one record in an assay (separate samples or runs), and their calls can disagree. The source made the active and inactive calls. The calls were made as follows: active = hit-call score of the fitted dose curve at least 0.9, where 1 is the maximum; inactive = score below 0.9.
# Test: APR_HepG2_StressKinase_72hr: Apredica 72-hour HepG2 Assay for Stress Kinase (AID 2282921)
# Conditions: HepG2 stress kinase (phospho-c-Jun) imaging, actives raise or lower the signal
# Procedure: APR_HepG2_72hr is a cell-based, multiplexed-readout assay that uses HepG2, a human liver cell line, with measurements taken at 72 hours after chemical dosing in a 384-well plate.APR_HepG2_StressKinase_72hr is one of 10 assay component(s) measured or calculated from the APR_HepG2_72hr assay. It is designed to make measurements of enzyme activity, a form of enzyme reporter, as detected with fluorescence intensity signals by HCS Fluorescent Imaging technology.Data from the assay component APR_HepG2_StressKinase_72hr was analyzed into 1 assay endpoint. This assay endpoint, APR_HepG2_StressKinase_72hr, was analyzed with bidirectional fitting relative to DMSO as the negative control and baseline of activity. Using a type of enzyme reporter, measures of protein for gain or loss-of-signal activity can be used to understand the signaling at the pathway-level as they relate to the gene . Furthermore, this assay endpoint can be referred to as a primary readout, because this assay has produced multiple assay endpoints where this one serves a signaling function. To generalize the intended target to other relatable targets, this assay endpoint is annotated to the cell cycle intended target family, where the subfamily is stress response.
# Cells were treated with dimethyl sulfoxide (DMSO) as a solvent control at a final concentration of 0.5% v/v or with compounds in DMSO with a resulting final DMSO concentration of 0.5% v/v. Compound treatment was done at concentrations of 0.39, 0.78, 1.56, 3.12, 6.24, 12.5, 25, 50, 100, and 200 uM in duplicate on each plate. Cells were treated with compounds for 1, 24, or 72 hr. Carbonyl […] m-chloro-phenylhydrazone (CCCP) and taxol were used as positive controls for mitochondrial function and cytoskeletal stability, respectively; DMSO served as the negative control for this experiment. Cells were fixed by the direct addition of 50 uL formaldehyde in Hank's Balanced Salt Solution (HBSS) to a final concentration of 3.7%. After incubation in the fixation medium for 30 min at room temperature (293-298 K), cells were rinsed twice with HBSS and treated with cell permeabilization buffer (16 uL of 0.5% Triton X-100) for 10 min at room temperature (293-298 K) before labeling. For mitochondrial membrane potential and mitochondrial measurements, pre-fixed cells were incubated with 50 uL of MitoTracker Red CMXRos (Invitrogen) at a concentration of 250 nM for 30 min before fixation. In the remaining cases, post-fixed cells were labeled by incubation with a multiplexed mixture of primary antibodies in HBSS for 60 min at room temperature (293-298 K) to detect immunoreactivity of c-Jun (1:500), phospho-histone H3 (1:100), phospho-histone H2A.x (1:200), p53 (1:400), alpha-tubulin (1:200) and Hoechst 33342 (2 ug/mL). Cells were labeled for multiplexed imaging on two separate plates: a) Hoechst 33342, MitoTracker Red, phospho-histone H3, and alpha-tubulin, and b) Hoechst 33342, phospho-histone H2A.x, and c-Jun. A final rinse with HBSS (50 uL) was performed before analysis. The primary and secondary antibodies for the proteins were phospho-histone H3 (rabbit anti-phospho-histone H3 and FITC-donkey anti-rabbit IgG), phospho-histone H2A.x (mouse anti-phospho-histone H2A.x and FITC-donkey anti-mouse IgG), c-Jun (rabbit anti-phospho-c-Jun and Cy3-donkey anti-rabbit IgG), p53 (sheep anti-p53 and Cy5-donkey anti-sheep IgG), alpha-tubulin (mouse anti-alpha-tubulin and Cy5-donkey anti-mouse IgG). These antibodies are available as the CellCiphr HepG2 assay kit (Millipore).Digital images of each well were captured using a Cellomics ArrayScan VTI (Thermo Scientific Cellomics) (0.8 NA objective, 0.63x optical coupler, and XF-93 filter set) at 20x magnification. The images were acquired using the autofocus feature of the ArrayScan instrument, which entails the following steps. First, the camera focuses on channel 1 (Hoechst 33342), where nuclei are identified. Second, a Z offset of 1 um is used for capturing mitochondria (MitoTracker Red). […]
Compound,outcome,AC50
O=C(c1ccccc1)C1CCCCC1,inactive,
CCN(Cc1c(F)cccc1Cl)c1c([N+](=O)[O-])cc(C(F)(F)F)cc1[N+](=O)[O-],inactive,
O=C(O)c1ccccc1,inactive,
S=C(S)NCCNC(=S)S.[Mn+2].[S-]C([S-])=NCCN=C([S-])[S-].[Zn+2],inactive,39.8 µM (active)
CCOC(=O)C(C)Oc1ccc(Oc2cnc3cc(Cl)ccc3n2)cc1 (stereo not given),inactive,
Cc1nn(C)c(Oc2ccccc2)c1C=NOCc1ccc(C(=O)OC(C)(C)C)cc1,inactive,
CCOC(=O)c1ccc(O)cc1,inactive,
C#CCOC(=O)[C@@H](C)Oc1ccc(Oc2ncc(Cl)cc2F)cc1,inactive,
c1ccc2[nH]c(-c3cscn3)nc2c1,inactive,
COC(=O)c1ccccc1S(=O)(=O)NC(=O)Nc1nc(OC(F)F)cc(OC(F)F)n1,inactive,
CCC(O)=C1C(=O)CC(C(=O)O)CC1=O (stereo not given),inactive,
CCCCC(CC)COC(=O)c1ccccc1C(=O)O (stereo not given),inactive,
CCSC(=O)N(CC(C)C)CC(C)C,inactive,
CC(=O)[C@H]1CC[C@H]2[C@@H]3CCC4=CC(=O)CC[C@]4(C)[C@H]3CC[C@]12C,inactive,
COCCO,inactive,
CC(C)(c1ccc(O)cc1)c1ccc(O)cc1,inactive,102 µM (active)
CCCCOC(=O)C(C)Oc1ccc(Oc2ccc(C(F)(F)F)cn2)cc1 (stereo not given),inactive,
OB(O)O,inactive,
CCCCCOC(=O)COc1cc(N2C(=O)C3=C(CCCC3)C2=O)c(F)cc1Cl,inactive,

Compound,outcome,AC50
CCN(CC)C(=O)c1cccc(C)c1,inactive,
COC(=O)c1ccc(I)cc1S(=O)(=O)NC(=O)Nc1nc(C)nc(OC)n1,inactive,
S=C([S-])NCCNC(=S)[S-].[Mn+2],inactive,
COC(=O)CSc1cc(N=c2sc(=O)n3n2CCCC3)c(F)cc1Cl,inactive,
CC(C)CCCCCCc1ccc(O)cc1,inactive,
CCOC(=O)C(C)Oc1ccc(Oc2nc3ccc(Cl)cc3o2)cc1 (stereo not given),inactive,
CCCOC(=O)c1ccc(C(=O)OCCC)nc1,inactive,
CCCCC(CC)CN1C(=O)C2C3C=CC(C3)C2C1=O (stereo not given),inactive,
O=C(Nc1ccc([N+](=O)[O-])cc1Cl)c1cc(Cl)ccc1O,inactive,
CCCCOC(=O)[C@@H](C)Oc1ccc(Oc2ccc(C(F)(F)F)cn2)cc1,inactive,
CC1(C)C(C=C(Cl)Cl)C1C(=O)OCc1cccc(Oc2ccccc2)c1 (stereo not given),inactive,
COc1nc(C)nc(NC(=O)NS(=O)(=O)c2ccccc2OCCCl)n1,inactive,
CCOC(=O)NCCOc1ccc(Oc2ccccc2)cc1,inactive,
CN(C)C(=O)Nc1ccc(Cl)c(Cl)c1,inactive,
COC(=O)c1ccc(CNS(C)(=O)=O)cc1S(=O)(=O)NC(=O)Nc1nc(OC)cc(OC)n1,inactive,
CCCCCCC(C)OC(=O)COc1nc(F)c(Cl)c(N)c1Cl (stereo not given),inactive,
C[C@]12CC[C@@H]3c4ccc(O)cc4C[C@@H](CCCCCCCCCS(=O)CCCC(F)(F)C(F)(F)F)[C@H]3[C@@H]1CC[C@@H]2O (stereo not given in full),inactive,
C[C@]12C[C@H](O)[C@H]3[C@@H](CCC4=CC(=O)CC[C@@]43C)[C@@H]1CC[C@@H]2C(=O)CO,inactive,
CCCN(CCC)C(=O)SCC,inactive,
